Most compounds without a hit are left out; they make up all but 2.4% or so of the library.
Tau fil binding: qHTS Assay for Tau Filament Binding; recombinant tau filaments, thioflavin S fluorescence, 15 h; filaments grown with octadecylsulfate alongside compound; 2% of 71,000 active; Potency, µM (highest dose often 57.1 µM), for the others: top-dose activity change, negative = inhibition;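 note: % is set by controls: 0 for no effect and ±100 for the full control effect; actives lower thioflavin S fluorescence by blocking filaments or displacing dye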
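Read-out: ThS fluorescence, 450 nm excitation/510 nm emission; lower signal marks blocked filament formation or displaced dye. Tau at 1 uM with 30 uM ODS, 10 uM ThS, 5 mM DTT, 100 mM NaCl, 10 mM HEPES pH 7.4; 15 h, 37 C.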
Caspase-7 inhib: qHTS Assay for Allosteric/Competitive Inhibitors of Caspase-7 | P55210 | recombinant caspase-7, Ac-DEVD-AFC fluorescence rate | 0.02% of 75,000 active | Potency, µM (series often up to 57.5 µM), for inactives: at the highest dose activity change, negative = inhibition, usual class: inhibitors | AID 889, 2007; active = well fitted inhibition curve with a large enough effect in the main read-out, with a control signal flat, not every such curve was filed as active; inconclusive = small, poorly fitted or top-dose-only effect, or a change in a side signal; note: % of control where 0% means no effect
ALOX15B inhib: qHTS Assay for Inhibitors of 15-hLO-2 (15-human lipoxygenase 2) | Polyunsaturated fatty acid lipoxygenase ALOX15B (Homo sapiens), O15296 | purified 15hLO-2, xylenol orange hydroperoxide absorbance | Potency, µM (highest dose often 57.1 µM), for inactives: at the highest dose activity change, negative = inhibition, most hits filed as inhibitors | 0.56% of 110,000 active | AID 881, 2007; note: % is set by controls: 0 for no effect and ±100 for the full control effect; nearly all actives have a fitted effect of over 60% in size
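Read-out: hydroperoxide product oxidises ferrous iron, measured as xylenol orange complex via the 573-to-405 nm absorbance ratio after 30 min. Reaction: 50 nM enzyme, 15 min compound preincubation, 45 uM arachidonic acid, 90 min RT, Hepes pH 7.5 with Triton X-100.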
Casp1 inh: qHTS Assay for Allosteric/Competitive Inhibitors of Caspase-1; P29466; Caspase-1 enzyme, Ac-WEHD-AFC fluorogenic rate; Potency, µM (doses to about 57.5 µM), inactives show top-dose activity change, negative = inhibition, usual class: inhibitors; 0.03% of 75,000 active;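 note: plate controls were vehicle for no effect and no substrate for full effect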
15-hLO inh: qHTS Assay for Inhibitors of 15-hLO (15-human lipoxygenase); Potency, µM (series often up to 57.1 µM), for the others: at the highest dose activity change, negative = inhibition, hits mostly inhibitors; purified 15hLO-1, xylenol orange hydroperoxide absorbance; Polyunsaturated fatty acid lipoxygenase ALOX15 (Homo sapiens), P16050; 1.4% of 74,000 active; note: % is set by controls: 0 for no effect and ±100 for the full control effect; nearly all actives have a fitted effect of over 55% in size
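Purified human 15hLO-1 (40 nM) in 25 mM Hepes pH 7.5, 0.01% Triton X-100, preincubated 15 min RT with compound, then 50 uM arachidonic acid for 6 min. Hydroperoxide read by ferrous/xylenol orange, 30 min; 573/405 nm absorbance ratio gave progress.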
Hsp90 Hop PPI: qHTS Assay for Disrupters of an Hsp90 Co-Chaperone Interaction. Hsp90 C-terminal peptide / TPR2A (Hop) interaction, human. AlphaScreen TPR2A-His6 binding biotin-Hsp90 C-terminal peptide. Potency, µM (titrated, usually from 57 µM), inactives show at the top dose activity change, negative = inhibition. 0.44% of 71,000 active. AID 595, 2007; active = well fitted curve in either direction with a large enough effect; inconclusive = small, poorly fitted or top-dose-only effect, or another doubt; note: % is set by controls: 0 for no effect and ±100 for the full control effect
* hit, by the source's call; ? = inconclusive; / = no result given; [ ] = another dose, or the depositor's remark. Unless noted, calls come from the whole dose curve; as a rule, active = well fitted curve in the direction sought with a large enough effect; inconclusive = small, poorly fitted or top-dose-only effect, or another doubt; inactive = no such curve, though single readings can be large; an effect the other way counts as inactive or inconclusive. Potency is the fitted concentration of half-maximal effect.

SMILES	Tau fil binding	Caspase-7 inhib	ALOX15B inhib	Casp1 inh	15-hLO inh	Hsp90 Hop PPI
O=C(OCC#CCSc1nnc(-c2ccc(Br)cc2)o1)c1ccco1	23%	-4%	-12%	-3%	3.2µM*	20%
Cc1ccc(-c2cn(S(=O)(=O)c3cccc4nsnc34)nc2N)cc1	16µM*	-3%	7%	0%	-13%	?
CCCSC1=N/C(=C\C=C\c2ccco2)C(=O)S1	2µM*	?	25µM*	?	2.5µM*	-27%
O=c1c(-c2ccc3c(c2)OCCO3)coc2cc(O)cc(O)c12	-8%	-5%	3%	-3%	16µM*	-10%
Cc1cccn2c(=O)c3cc(C(=O)NCc4ccco4)c(=N)n(CCc4ccccc4)c3nc12	1.6µM*	?	/	/	-27%	-5%
CN1/C(=C/C2CC(=O)N(c3cccc4ccccc34)C2=O)C(C)(C)c2ccccc21 (stereo not drawn)	/	/	-17%	/	/	/
COc1ccc(N2CCN(C(=O)C(C)(C)Oc3ccc(Cl)cc3)CC2)cc1	13µM*	-5%	7%	-2%	?	-5%[2.3 µM]
COc1ccc(NC(=O)c2c(OC)cccc2OC)c(OC)c1	16µM*	0%	-4%	-1%	-3%	?
COc1ccc(/C=C/c2cc(-c3ccc(C)cc3)o[n+]2C)cc1	/	/	13%	/	/	/
CCn1c(SCC(=O)Nc2cccc(C)n2)nnc1-c1ccco1	10%	0%	-5%	-3%	2%	-2%
O=C(COC(=O)c1ccc(S(=O)(=O)NCc2ccco2)cc1)Nc1ccccc1OC(F)F	-4%	-3%	1%	-1%	-15%	-4%
CCOc1ccc(Nc2nc(Cc3nnc(SCC(=O)NC4CCCCC4)n3C)cs2)cc1	/	/	27%	/	/	/
COC(=O)c1ccc(Cn2c(CN3CCOCC3)nc3ccccc3c2=O)o1	2%	1%	1%	1%	1%	-6%
COc1c(F)c(F)c(C(=O)Nc2ccc(N3CCN(Cc4ccccc4)CC3)cc2)c(F)c1F	/	/	33%	/	/	/
O=[N+]([O-])c1ccc(/C=N/n2c(C3CCCCC3)n[nH]c2=S)cc1	/	/	-14%	/	/	/
COc1cccc(Cn2c(=O)c(-c3ccc(F)c(F)c3)nc3cncnc32)c1	10µM*	-7%	-5%	-8%	?	-12%
CC(C)COC(=O)NCC12C=CC(O1)C1C(=O)N(c3ccc(Cl)cc3)C(=O)C12 (stereo not drawn)	-10%	-2%	?	-2%	-15%	-1%
COc1cccc(CN2C(=O)CCC2(C)C(=O)NC2CCCCC2)c1 (stereo not drawn)	1%	-1%	/	0%	3%	-2%[2.3 µM]
C=CCOc1ccc2cccc(/C=N/NC(=O)c3cc4cc([N+](=O)[O-])ccc4s3)c2c1	/	/	10µM*	/	/	/
COc1ccc2c3c(cccc13)NN=C2C	16µM*	?	/	?	13µM*	-19%
O=S(=O)(c1ccc2nc(-c3ccco3)c(-c3ccco3)nc2c1)N1CCOCC1	28%	?	?	/	2.5µM*	-23%
CC(C)C12CN3CC(C(C)C)(CN(C1)C31C(=O)Nc3ccccc31)C2=O (stereo not drawn)	16µM*	0%	4%	0%	5%	0%
COc1ccc(-c2nnc3sc(-c4ccco4)nn23)cc1OC	-22%	-1%	-1%	-1%	13µM*	-5%
Cc1sc(NC(=O)c2ccco2)c(C(c2cccnc2)N2CCC(C)CC2)c1C (stereo not drawn)	/	/	50%	/	/	/
COc1ccccc1NC(=O)c1nn(C)cc1Br	/	/	2%	/	/	/
SMILES	Tau fil binding	Caspase-7 inhib	ALOX15B inhib	Casp1 inh	15-hLO inh	Hsp90 Hop PPI
CCOC(=O)C1=C(O)c2ccccc2C(=O)/C1=C\c1ccc(CC)cc1	/	/	10µM*	/	/	/
COc1ccc(OC)c(Nc2cc(C(=O)NCCCN3CCOCC3)c3ccccc3n2)c1	10µM*	-5%	12%	-3%	?	-13%
CCOC(=O)C1=C(C)NC(=O)NC1c1ccc(OC(C)C(=O)O)c(OC)c1 (stereo not drawn)	6%	?	2%	/	25µM*	13µM*
COC(=O)c1c(C(=O)OC)c(C)n(Cc2ccco2)c1C	0%	-2%	-5%	-1%	11%	-3%
Cc1ccc2nc3c(cc(C(=O)NCc4cccnc4)c(=N)n3C(C)C)c(=O)n2c1	151%	?	-17%	/	6%	-2%
CN(C)c1ccc2c(c1)OC(N)=C(C#N)C2c1cccc(F)c1 (stereo not drawn)	176%	?	-15%	?	13µM*	-12%
COC(=O)c1[nH]c(C)c(/C(O)=C2\C(=O)C(=O)N(CCN(C)C)C2c2cc(OC)ccc2OC)c1C (stereo not drawn)	1%	-2%	-9%	-4%	3%	-2%
COc1ccc2[nH]cc(CCNc3cc(-c4ccc5c(c4)OCO5)ncn3)c2c1	?	-2%	-25%	-3%	13µM*	-22%
O=C(/C=C/Nc1ccc(F)c(Cl)c1)c1ccco1	-10%	-22%	6%	-13%	25µM*	-10%
O=C(COC(=O)Cc1ccc(S(=O)(=O)N2CCOCC2)s1)Nc1ccc2c(c1)OCO2	/	/	2%	/	/	/
O=C(Nc1ccc(Nc2ccccc2)cc1)C1CC1	10µM*	-2%	-13%	-2%	-6%	?
O=C(COC(=O)c1ccccc1Oc1ccccc1)NCc1ccco1	3%	-6%	-17%	-4%	13µM*	-6%
O=c1c(-c2cc(F)cc(F)c2)nc2cnc(N3CCNCC3)nc2n1Cc1ccc(F)cc1	4µM*	?	49%	/	-10%	24%
CCOC(=O)C1CCN(Cc2ccc(F)c(Br)c2)CC1	-9%	0%	-13%	-4%	0%	5%
N=C(N)SCCc1ccc(CCSC(=N)N)cc1	15%	-1%	-7%	1%	-5%	-2%
C=CC(C)(O)CCCC(C)CCCC(C)CCCC(C)C (stereo not drawn)	-20%	-4%	9%	-5%	10µM*	16%
CN(C)c1ccc(C(=S)NCc2ccco2)cc1	-16%	-10%	9%[2.29 µM]	-12%	25µM*	-10%
CCOC(=O)C1=C(Cc2ccc(C)cc2)C(=O)c2ccccc2C1=O	/	/	10µM*	/	/	/
Cc1ccsc1C1CC(=O)NC2=C1C(=O)CC(C)(C)C2 (stereo not drawn)	6%	3%	-11%	0%	13%	-2%

Source: PubChem BioAssay
